± gives the standard deviation.
test system: EfPiwi piRISC loaded with L1MC piRNA (26 nt); test: pre-steady-state target cleavage rate (min^-1); auxiliary factor: none (no Gtsf1); guide: L1MC piRNA 5'p-UAACUAAAUACUAUGCAAGCUGUAGG; MIWI and MILI are mouse PIWI proteins and EfPiwi is from a freshwater sponge; tags in brackets are library labels; higher = faster piRNA-guided slicing of the target
Description: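 Cleave-'n-Seq: a library of target RNAs (target site in constant flanks) at […] was incubated with 1 nM active freshwater sponge Ephydatia fluviatilis Piwi piRISC (synthetic 5'-monophosphorylated piRNA guide) with or without 500 nM EmGtsf1 at 33 °C for 1 min to 16 h. Uncleaved targets were sequenced and the pooled three trials fitted to a burst-and-steady-state model to give the pre-steady-state cleavage rate (min^-1). Sequence is the target site only. Fits with R² ≤ 0 are excluded.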

UCCUGGAUGUCGAAGCUUAGUAUUUAGUAA and UCCUGGAUGUCGAUCCAUAGUAAUUAGUUA cannot be ordered by “pre-steady-state target cleavage rate” value: less than 0.0001 for the first, less than 0.0001 for the second.

UCCUCCUACAGCUUGCAUAGUAUUGUAGUUA and UCCUGGAUGUCGUUGCAUAGUUUUAGUUA cannot be ordered by “pre-steady-state target cleavage rate” value: less than 0.0001 for the first, less than 0.0001 for the second.

Going from UCCUGGAUGUCGAACGAUACUAUUUAGAUA to UCCUGGAUCAGCUUGCAUAGUAUAUAGUUA, the “pre-steady-state target cleavage rate” value rises from less than 0.0001 to 0.0117 ± 0.0058.

UCCUGGAUCAGCAACCAUAGUAUUUUCAAA and UCCUGGAUGUCGUUGCAUAGAUUUAGUUA cannot be ordered by “pre-steady-state target cleavage rate” value: less than 0.0001 for the first, less than 0.0001 for the second.

Compared with UCCUGGGACAGCUUGCAUAGUAUUUAGUUA, UCCUGGAUGUCGAACGUAUCUGAUUUAGUUA is lower in “pre-steady-state target cleavage rate” value: 0.00525 ± 0.0051 for the first, less than 0.0001 for the second.

UCCUGGAUGAGCUUGCAUAGUAAUUAGAAA and UCCUGGAUGUCCUUGCAUUCAAUUUAGUAA cannot be ordered by “pre-steady-state target cleavage rate” value: less than 0.0001 for the first, less than 0.0001 for the second.

First: UCCUGGAUGUGCAUGCAUAGUAUUUACUUA
Second: UCCUGGAUGUGCUUGCAUAGUAUCUUAGUUA
The “pre-steady-state target cleavage rate” value of the first is lower: less than 0.0001 for the first, 0.0107 ± 0.0064 for the second.

UCCUGGAUGUCGAUCCAUAGUAUUUACUUA and UCCUGGAUCAGCUUCGUUAGUAUUUUCAAA cannot be ordered by “pre-steady-state target cleavage rate” value: less than 0.0001 for the first, less than 0.0001 for the second.

UCCUCCUACACGAUGCAUAGUAUUUACAAA and “UCCUGCUACAGCUUGCAUACAUAAAUCAAA [g12:g25:cont:t1A]” cannot be ordered by “pre-steady-state target cleavage rate” value: less than 0.0001 for the first, less than 0.0001 for the second.

Compared with UCCUGGAUGUCGAUGGAUAGAAUUUAGUUA, UCCUCCUACAGCUUGGAUACUAUUUAGUUA is higher in “pre-steady-state target cleavage rate” value: less than 0.0001 for the first, 0.00497 ± 0.0037 for the second.

UCCUGGAUGAGCUUGCAUCAGUAUUUAGUUA and UCCUGCUACAGCUUGCAAUCUAUUUUCAAA cannot be ordered by “pre-steady-state target cleavage rate” value: less than 0.0001 for the first, less than 0.0001 for the second.

UCCUCCUACAGGAUGCAUAGUAUUUUCAAA and UCCUGCUACAGCUUCGUUAGUAUUUUCAAA cannot be ordered by “pre-steady-state target cleavage rate” value: less than 0.0001 for the first, less than 0.0001 for the second.

UCCUGGAUGUCGAACGUUAGUAUUUAGAUUA and UCCUCCUACAGCUUCCAUAGUAUAUAGUUA cannot be ordered by “pre-steady-state target cleavage rate” value: less than 0.0001 for the first, less than 0.0001 for the second.

UCCUGGAACAGCUUCCAUAGUAUUAAGUUA and UCCUGGAUGUCGAUGCAUAGGAUUUAGUUA cannot be ordered by “pre-steady-state target cleavage rate” value: less than 0.0001 for the first, less than 0.0001 for the second.

“UCCUGGAACAGCUUGCUAUCAUAAAUCAAA [g15:g23:cont:t1A]” and UCCUGGAUGUCCUUGCAUAAGUAUUUAGUUA cannot be ordered by “pre-steady-state target cleavage rate” value: less than 0.0001 for the first, less than 0.0001 for the second.

UCCUGGAUGUCCUUGCAUAGUAUUUCAGUUA and UCCUGGAUGUCGAACGUUAGAAUUUUGUUA cannot be ordered by “pre-steady-state target cleavage rate” value: less than 0.0001 for the first, less than 0.0001 for the second.

“UCCUGCUACAGCUUGCAAUCAUAAAUCAAA [g14:g25:cont:t1A]” and UCCUGGAUGUCGAAGCAUAGUAUUUAGAUA cannot be ordered by “pre-steady-state target cleavage rate” value: less than 0.0001 for the first, less than 0.0001 for the second.

UCCUGGAUGUCCUUCGUUAGUAUUUAGUUA and “UCCUGGAUGUCGAACGUAUGUAUUUAGUUU [g2:g11:cont:t1U]” cannot be ordered by “pre-steady-state target cleavage rate” value: less than 0.0001 for the first, less than 0.0001 for the second.

Compared with UCCUGGAACAGCUUGUAUAGUAUUUAGUUA, UCCUGGAUGUCGAACGAUAAUAUUUAGUUA is lower in “pre-steady-state target cleavage rate” value: 0.00519 ± 0.0044 for the first, less than 0.0001 for the second.

UCCUGGAUGUCGAACGUAUGUAUUUAUUA and UCCUGGAUGUCGAUGCAAGUAUUUAGUUA cannot be ordered by “pre-steady-state target cleavage rate” value: less than 0.0001 for the first, less than 0.0001 for the second.

— the supplement of paper PMC10338343
